Data published in PubChem BioAssay AID493087 (The Scripps Research Institute Molecular Screening Center, 2011).
Hit rate of the full screen: of about 340,000 compounds, about 240 (0.071%) were called active. This is one part of a sample in which actives are shown more often than they occur. Unmarked numbers belong to inactive results.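 How the source made its calls: active means activation above the mean of all tested compounds plus 3 SD, set per screening campaign (cut at about 17% in these data); inactive means the rest.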

target: Insulin-degrading enzyme (Homo sapiens) (UniProt P14735); experiment: enhanced cellular IDE Abeta cleavage – fluorescence polarization, HEK cells, FAbeta-B substrate, primary screen (AID 493087); conditions: at 5.96 µM, hits give high values, 0% vehicle, 100% cell-free pure enzyme wells
Sequence (P14735 whole entry, looked up): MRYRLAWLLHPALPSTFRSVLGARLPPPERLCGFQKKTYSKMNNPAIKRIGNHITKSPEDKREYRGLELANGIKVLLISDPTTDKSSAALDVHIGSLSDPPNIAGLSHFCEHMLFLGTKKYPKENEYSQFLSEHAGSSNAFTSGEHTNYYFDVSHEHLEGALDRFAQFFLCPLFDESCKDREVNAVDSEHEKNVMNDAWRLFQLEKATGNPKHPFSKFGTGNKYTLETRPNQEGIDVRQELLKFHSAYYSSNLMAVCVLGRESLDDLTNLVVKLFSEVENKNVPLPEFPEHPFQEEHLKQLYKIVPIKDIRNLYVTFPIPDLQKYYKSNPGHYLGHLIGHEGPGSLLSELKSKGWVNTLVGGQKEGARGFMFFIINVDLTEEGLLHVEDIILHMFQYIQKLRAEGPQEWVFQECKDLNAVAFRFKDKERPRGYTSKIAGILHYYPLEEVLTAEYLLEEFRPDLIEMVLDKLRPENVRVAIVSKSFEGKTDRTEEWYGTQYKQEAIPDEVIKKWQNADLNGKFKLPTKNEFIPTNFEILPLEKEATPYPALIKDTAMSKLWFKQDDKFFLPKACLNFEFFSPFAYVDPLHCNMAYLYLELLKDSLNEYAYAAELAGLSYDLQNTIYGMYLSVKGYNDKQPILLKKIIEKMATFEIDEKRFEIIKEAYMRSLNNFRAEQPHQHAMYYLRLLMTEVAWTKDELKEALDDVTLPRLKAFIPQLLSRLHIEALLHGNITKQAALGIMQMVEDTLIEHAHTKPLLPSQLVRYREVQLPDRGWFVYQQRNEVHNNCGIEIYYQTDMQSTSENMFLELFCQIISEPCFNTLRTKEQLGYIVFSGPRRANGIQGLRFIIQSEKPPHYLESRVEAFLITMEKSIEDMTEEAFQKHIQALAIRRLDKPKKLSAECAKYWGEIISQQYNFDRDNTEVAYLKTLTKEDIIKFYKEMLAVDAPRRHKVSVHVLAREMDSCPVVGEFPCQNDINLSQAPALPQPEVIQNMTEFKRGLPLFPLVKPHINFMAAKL

Compound | activation
COc1ccc(Cn2cc(CN3CCS(=O)(=O)N(Cc4ccc(-c5cccc(Cl)c5)cc4)C(C)C3=O)nn2)cc1 (stereo not given) | 1.16%
CCc1nnc(NC(=O)C2CC(=O)N(c3ccc4c(c3)OCCO4)C2)s1 (stereo not given) | 3.02%
COc1ccc(-c2c(-c3cc(OC)cc(OC)c3)n(C)c3ccc(-c4ccn[nH]4)cc23)cc1 | 1.2%
CCN1CCN(C2CCCCC2NS(=O)(=O)c2ccc(Cl)cc2)CC1 (stereo not given) | 5.06%
COC(=O)COc1ccc2c(=O)c(Oc3ccccc3Br)coc2c1 | 1.55%
C=CCOC(=O)C1=C[C@H](c2ccc(Br)cc2)C[C@H](OCCCCO)O1 | -1.17%
CCn1c(=O)c([N+](=O)[O-])c(NCc2ccc3c(c2)OCO3)c2ccccc21 | 23.5% (active)
O=S(=O)(Nc1ccc2ccccc2c1)N1CCCCC1 | 1.85%
Cc1cccc(C(=O)NC(=S)N2CCN(c3ccc([N+](=O)[O-])cc3)CC2)c1 | 7.97%
Cc1ccsc1C(=O)NC1CCCCC1C (stereo not given) | -2.46%
Fc1cccc(CSc2nnc3ccc(-c4ccncc4)nn23)c1 | 11%
CCN1CCN(C(=O)C2(NC(=O)Nc3cccc(F)c3)CCCCC2)CC1 | 4.93%
Cc1ccccc1OC(=O)Cn1c(C(F)(F)F)nc2ccccc21 | 3.41%
CSc1ccccc1OCc1cc(C(=O)N2C[C@H]3CC[C@H]2C3)no1 | 0.59%
C#CCOCCOCCOCCNc1nc(N2CCN(C(=O)Cn3cc(CCO)nn3)CC2)nc(N2CCN(C(=O)Cn3cc(CCCN=C(N)N)nn3)CC2)n1 | -2.84%
CC(C)(C)C1C/C(=C/c2ccco2)C(=O)/C(=C/c2ccco2)C1 (stereo not given) | -0.63%
Cc1cccc2c1cnn2C(=O)CCC(=O)NC1CCCCC1 | 0.37%
CC1=C(C)CC(C(=O)NNC(=O)c2csc3c2CCC(C(C)(C)C)C3)C(C(=O)O)C1 (stereo not given) | 4.06%
Cc1ccc(CNC(=O)CCCNC(=O)c2ccc(Cl)cc2)n1C | 5.76%
Cc1ccc(Cl)cc1NC(=O)CN1CCN(S(=O)(=O)N2CCOCC2)CC1 | 3.41%

Compound | activation
O=C(O)CCn1cc(/C=C/C(=O)c2ccc(Cl)cc2)c(-c2cccc(Br)c2)n1 | 7.16%
Cn1c(=O)c2cc(S(=O)(=O)NCCC(=O)Nc3ccc(F)cc3F)ccc2n(C)c1=O | 5.29%
COc1ccc(C2=NOC(C(=O)NCc3ccco3)C2)cc1OC (stereo not given) | -0.49%
Cc1ccc(-c2nn(C(C)(C)C)c3ncnc(N)c23)cc1 | 2.32%
COc1cc2ccccc2cc1C(=O)N(CCN(C)C)c1nc2c(F)cccc2s1 | 6.93%
C#CCOCCOCCOCCNc1nc(N2CCN(C(=O)[C@H](CCCN=C(N)N)n3cc(C(N)[C@@H](C)CC)nn3)CC2)nc(N2CCN(C(=O)[C@H](CO)n3cc([C@@H](N)C(C)C)nn3)CC2)n1 (stereo not given in full) | -0.94%
COc1ccc(NS(=O)(=O)c2ccc(N3CCN(CCO)CC3)c([N+](=O)[O-])c2)cc1 | 4.53%
O=C(Nc1ccccc1C(=O)N1CCCCC1)c1ccco1 | 7.42%
CCCC(C)C(=O)OCC(=O)Nc1c(Br)cc(C)cc1Br (stereo not given) | 4.33%
COC1C(CO)OC(n2cnc3c(=S)nc(N)[nH]c32)C1O (stereo not given) | -9.08%
CN(Cc1cccs1)C(=O)CN1C(=O)c2ccccc2S1(=O)=O | 0.93%
Cc1ccc(CC(=O)N(C)CC(=O)N(CC(C)C)c2c(N)n(CC(C)C)c(=O)[nH]c2=O)cc1C | -3.16%
CCOc1cc(/C=C2\SC(N3CCCC(C)C3)=NC2=O)ccc1O (stereo not given) | -15.9%
CCOc1ccc(N2C(=O)/C(=C/c3ccc(C)o3)N(C)C2=S)cc1 | 2.68%
Cc1ccccc1CSCCNC(=O)c1ccc(N(C)S(=O)(=O)c2ccccc2)cc1 | 1.48%
Cc1ccc(S(=O)(=O)N(C)C)cc1NC(=O)CN1c2cccc3cccc(c23)S1(=O)=O | -4.07%
O=C1CC(c2ccccc2)C(=O)N2C(=O)CC(c3ccccc3)C(=O)N12 (stereo not given) | 3.82%
O=C(CN1CCN(c2cccc(Cl)c2)CC1)Nc1ccc(S(=O)(=O)N2CCOCC2)cc1 | -1.02%
Cc1ccc(CNC(=O)C2CCN(S(=O)(=O)c3ccc4nc5c(c(C(=O)O)c4c3)CC(C)CC5)CC2)cc1 (stereo not given) | -1.27%
CCOC(=O)/C=C/CN(C(=O)OC(C)(C)C)S(=O)(=O)N1CC=CC1 | 34.8% (active)
